Test [1] concerns Zika virus NS2B-NS3 protease. Description: Primary screen GU AMC qHTS for Zika virus inhibitors (AID 1347154).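 Further: 0% = no-inhibitor control and -100% = no-enzyme control; nearly all actives have a fitted effect of over 70% in size.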 The essentials: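 Fluorogenic AMC-substrate cleavage by noncovalent NS2B-NS3 protease complex (25 nM, pH 8.0 Tris buffer with Tween 20) followed for 15 minutes at room temperature (~20% conversion). Percent inhibition from ex340/em450 signal change, fitted by 4-parameter Hill equation.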
For orientation: qHTS replaces the single test concentration by a dilution series.

Test [2] can be described thus: Primary qHTS for small molecule stabilizers of the endoplasmic reticulum resident proteome: Secreted ER Calcium Modulated Protein (SERCaMP) assay (AID 1508630). Further: on the % scale 0 is the no-effect control and ±100 the full control effect. The essentials:
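GLuc-SERCaMP-expressing SH-SY5Y cells, pretreated 16 h with compound, are challenged with thapsigargin to empty ER calcium stores; after 4 h, coelenterazine is added directly to the medium and luminescence is imaged.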

The target in test [3] is Cytochrome P450 1A2 (Homo sapiens) (UniProt P05177). Put plainly: p450-cyp1a2 (AID 410; calls by dose curve; further: potency means the concentration at half of the fitted maximal effect;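 on activity change, negative = inhibition: -100% = full effect of reference inhibitor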). The essentials:
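Luminescent readout of luciferin formed from Luciferin-ME by human CYP1A2; data normalized against complete inhibition by 57 uM furafylline. Enzyme 20nM, substrate 100uM at Km, 100mM KPO4 buffer, 60 min reaction at room temperature.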

Test [4] has as its target Glucocorticoid receptor (Homo sapiens) (UniProt P04150). Put plainly: GR-GFP Redistribution (AID 450;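 active means compounds whose dose series gives a full or clear partial fitted curve of increased nuclear translocation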; further: potency means the concentration at half of the fitted maximal effect). The conditions noted are these: U2OS GR-GFP nuclear translocation, laser cytometry, 2 h.
Test [5] shares this target. Put plainly: GR-EFC Redistribution (AID 451; calls by dose curve; further: potency means the concentration at half of the fitted maximal effect). As to conditions: CHO-K1 GR-EFC translocation, beta-gal luminescence, 2 h. The essentials:
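Translocation of GR-ED fusion to nuclear EA restores b-gal, read by luminescence after 1 h room-temperature detection. Engineered CHO-K1 biosensor cells, 1,000/well, exposed 2 h at 37 C to titrations up to 46 uM final.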

In test [6] the target is 3',5'-cyclic-AMP phosphodiesterase 4B (Homo sapiens) (UniProt Q07343). Description: qHTS Assay for Inhibitors of PDE-IV (AID 607; active means well fitted activation curve with a large enough effect in the main read-out, with a control signal flat, not every such curve was filed as active; further: % of control where 0% means no effect). The essentials:
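The readout is membrane depolarisation from a cAMP-sensing CNG channel, detected with a potential dye at ex 535/em 590. Cells were HEK293-derived (endogenous PDE-IV) at 1000 cells/well, titrated up to 22.9 uM final.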

Test [7] deals with Cytochrome P450 3A4 (Homo sapiens) (UniProt P08684). Description: qHTS Assay for Activators of Cytochrome P450 3A4 (AID 885). Further: nearly all actives have a fitted effect of over 65% in size. Further: potency means the concentration at half of the fitted maximal effect. The essentials:
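Steps: enzyme/substrate mix dispensed; compound added, 10 min RT; NADPH regeneration solution added, 60 min RT; luciferin detection buffer stops reaction; 20 min later luminescence measured.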

Test [8] has as its target Ubiquitin carboxyl-terminal hydrolase 1 (Homo sapiens) (UniProt O94782). Description: Inhibitors of USP1/UAF1: Pilot qHTS (AID 504865).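 Further: rhodamine fluorescence freed from ubiquitin-rhodamine substrate followed over time; top concentration of the series differs between compounds; on the % scale 0 is the no-effect control and ±100 the full control effect; nearly all actives have a fitted effect of over 35% in size.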 The essentials:
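Deubiquitinase activity followed as kinetic rhodamine fluorescence release from 150 nM Ub-Rho. 1 nM USP1/UAF1 with compound, after 15 min room-temperature preincubation, in HEPES pH 7.8 buffer containing TCEP, EDTA, BSA and Tween-20.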

In test [9] the target is DNA dC->dU-editing enzyme APOBEC-3G (Homo sapiens) (UniProt Q9HC16). Put plainly: qHTS for inhibitors of Vif-A3G interactions: Validation (AID 588379). Further: 0% is about no effect. The essentials: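 HeLa cells stably expressing Vif and A3G-eYFP, 700 cells/well, incubated overnight at 37 deg C, then exposed to compound overnight at 37 deg C. Inhibition of Vif-mediated degradation read as increased yellow fluorescence (Ex 488/Em 500-530) by laser-scanning cytometry.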

Test [10] is described as follows: AP1 Signaling Pathway (AID 357; active means well fitted curve in either direction with a large enough effect, not every such curve was filed as active;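 further: ME-180 reporter cells stimulated with EGF at its EC50 level; on the % scale 0 is the no-effect control and ±100 the full control effect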). As to conditions: ME-180 AP-1-bla reporter, EGF-induced, beta-lactamase ratio, 5 h; at 38 µM (top of the series). The essentials: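 AP-1-bla ME-180 cells, Opti-MEM + 0.5% dialyzed FBS, plated overnight 37 °C. Cpd titration + EC50 EGF, 5 h 37 °C. CCF4 2.5 h RT; ex 405, em 460/530 ratio → %activity, AC50.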
Test [11] in a line: NFAT Signaling Pathway (AID 444; active means well fitted curve in either direction with a large enough effect, not every such curve was filed as active;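 further: carbachol stimulus at about its EC50 of 1 µM final; on the % scale 0 is the no-effect control and ±100 the full control effect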). As to conditions: Jurkat NFAT-bla M1, carbachol, beta-lactamase ratio, 5 h; at 38 µM (top of the series). The essentials: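 Read-out: CCF4 FRET ratio (460 nm/530 nm) after 1 h RT dye loading, used for %activity and AC50 from titration series. Cells: Jurkat NFAT-β-lactamase/M1 line, treated with compound plus 1 uM carbachol for 5 h, 37 °C.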
Test [12] is described as follows: Stat Signaling Pathway (AID 446; active means well fitted curve in either direction with a large enough effect, not every such curve was filed as active;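 further: ME-180 cervical cancer cells given 40 pM IL-6 alongside compound; SIE-controlled beta-lactamase reporter measured as 460/530 nm FRET emission ratio; on the % scale 0 is the no-effect control and ±100 the full control effect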). The conditions noted are these: ME-180 SIE beta-lactamase reporter, IL-6 stimulated, 5 h; at 38 µM (top of the series). The essentials:
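Screening format detects activators and inhibitors alike: ME-180 SIE-bla cells stimulated at 40 pM IL-6 for 5 hrs with compound, then dual-emission beta-lactamase read at 405 nm excitation.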

In test [13] the target is Mitogen-activated protein kinase 10 (Mus musculus) (UniProt Q61831). Put plainly: JNK3 AlphaScreen Assay (AID 530; active means well fitted curve in either direction with a large enough effect, not every such curve was filed as active). The essentials: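 Compound titrations were preincubated 15 minutes at room temperature with substrate, antibody and pre-activated JNK3-containing HepG2 lysate. Reactions were started with 10 uM ATP and stopped with EDTA-containing bead buffer for AlphaScreen detection.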

Test [14] has as its target Cytochrome P450 2D6 (Homo sapiens) (UniProt P10635). Put plainly: qHTS Assay for Inhibitors and Substrates of Cytochrome P450 2D6 (AID 891). Further: nearly all actives have a fitted effect of over 60% in size. Further: potency means the concentration at half of the fitted maximal effect. The essentials:
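Human CYP2D6 (5 nM) with 30 uM Luciferin-ME EGE (at Km) in 100 mM KPO4, compound preincubated 10 min, then NADPH regeneration system for 60 min at room temperature. Luciferin read by luminescence; normalized to 1.43 uM quinidine.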

Test [15] deals with Cytochrome P450 2C19 (Homo sapiens) (UniProt P33261). Put plainly: qHTS Assay for Inhibitors and Substrates of Cytochrome P450 2C19 (AID 899). Further: nearly all actives have a fitted effect of over 60% in size. Further: potency means the concentration at half of the fitted maximal effect. The essentials:
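Reactions contain 5nM enzyme, 10uM Luciferin-H EGE (KM) and 50mM KPO4; compound preincubates 10 min at 37C, NADPH regeneration starts turnover for 60 min. Luminescence after detection reagent gives activity.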

The target in test [16] is Pyruvate kinase (Leishmania mexicana) (UniProt Q27686). Description: qHTS Validation Assay for Inhibitors of Leishmania Mexicana Pyruvate Kinase (AID 945).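 Further: 0% = DMSO only neutral control wells.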 The essentials: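 qHTS eight-point titrations against 0.2 nM LmPYK (E451W) in imidazole buffer pH 7.2 with 0.5 mM PEP, 0.1 mM ADP; 1 h, room temperature. Readout: PKLight luminescence, normalized to neutral DMSO wells.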

Test [17] addresses Pyruvate kinase PKM (Homo sapiens) (UniProt P14618). Description: qHTS Assay for Activators of Human Muscle Pyruvate Kinase (AID 954; active means well fitted curve in the direction sought with a large enough effect, not every such curve was filed as active;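 further: 0% = uninhibited enzyme and -100% = no enzyme or full thiadiazolimine inhibition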). The essentials:
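Reaction: 0.1 nM purified PKM2 with 0.5 mM phosphoenolpyruvate and 0.1 mM ADP, room temperature, 1 h. Readout: luciferase-based ATP luminescence after stop reagent. Activators judged against a 0.3 nM enzyme column.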

The target in test [18] is alpha-glucosidase (Oryza sativa, rice) (UniProt Q653V4). Put plainly: Counterscreen for Glucocerebrosidase Inhibitors: qHTS Assay for Rice alpha-Glucosidase at pH 5.0 (AID 997).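 Further: 0% = full activity with enzyme and -100% = basal without enzyme.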 The essentials:
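Rice alpha-glucosidase (4 nM final) with 400 uM 4-methylumbelliferyl-alpha-D-glucopyranoside in citrate buffer pH 5.0, 20 min at room temperature, stopped at pH 10; fluorescence 365/440 nm, compounds 0.7 nM–77 uM, AC50 from Hill fits.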
Background: Counterscreens check selectivity or assay interference.

The nature of test [19]: qHTS Assay for Lipid Storage Modulators (AID 1519; calls by dose curve). As to conditions: Drosophila S3 cells, BODIPY lipid droplet/cell ratio, laser cytometry, cells loaded with oleic acid; for activity change, negative = inhibition: at 57.5 µM (top of the series). The essentials:
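Cells seeded at 5,000 per well were treated with compounds over a concentration series and loaded with oleic acid (400 uM, as added). Lipid droplet fluorescence (488 nm excitation, 500-530 nm channel) was read by laser-scanning cytometry and normalized to 20 uM Triacsin C.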

Test [20] deals with Cytochrome P450 3A4 (Homo sapiens) (UniProt P08684). Description: qHTS Assay for Inhibitors and Substrates of Cytochrome P450 3A4 (AID 884). Further: on the % scale 0 is the no-effect control and ±100 the full control effect; nearly all actives have a fitted effect of over 50% in size. The essentials: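 20 nM human CYP3A4 with 25 uM Luciferin-PPXE (at KM) in 200 mM KPO4, preincubated 10 min with compound; NADPH regeneration started a 60 min RT reaction. Luciferin detected by luminescence, normalized to 57 uM ketoconazole as full inhibition.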

[21] abbreviates: measured here: cell count channel max response.
[22] abbreviates: measured here: lipid channel max response.

SMILES strings stand for the structures. “And” between values parts separate entries of the source, which are not always exact repeats. Equal entries are not always repeated. Results filed as inconclusive are left out. The source made the active and inactive calls. Unless noted, the call rests on the fitted dose curve; in most records, active means well fitted curve in the direction sought with a large enough effect; inconclusive means small, poorly fitted or top-dose-only effect, or another doubt; inactive means no such curve, though single readings can be large; an effect the other way counts as inactive or inconclusive.

Sequence of Cytochrome P450 1A2 (Homo sapiens) (P05177 whole entry, looked up): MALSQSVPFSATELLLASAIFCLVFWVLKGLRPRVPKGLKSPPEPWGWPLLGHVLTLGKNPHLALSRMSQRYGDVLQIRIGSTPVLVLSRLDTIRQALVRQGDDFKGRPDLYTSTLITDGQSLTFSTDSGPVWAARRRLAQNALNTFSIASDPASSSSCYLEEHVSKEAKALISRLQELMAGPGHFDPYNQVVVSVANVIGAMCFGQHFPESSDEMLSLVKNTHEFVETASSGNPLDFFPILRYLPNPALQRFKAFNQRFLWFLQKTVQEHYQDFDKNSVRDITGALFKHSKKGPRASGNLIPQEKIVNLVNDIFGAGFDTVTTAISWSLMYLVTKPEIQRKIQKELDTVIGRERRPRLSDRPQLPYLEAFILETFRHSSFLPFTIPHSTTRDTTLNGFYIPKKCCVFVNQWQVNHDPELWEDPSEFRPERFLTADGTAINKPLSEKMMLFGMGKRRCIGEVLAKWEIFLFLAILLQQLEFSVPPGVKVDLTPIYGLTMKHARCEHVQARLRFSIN
Sequence of Glucocorticoid receptor (Homo sapiens) (P04150 whole entry, looked up): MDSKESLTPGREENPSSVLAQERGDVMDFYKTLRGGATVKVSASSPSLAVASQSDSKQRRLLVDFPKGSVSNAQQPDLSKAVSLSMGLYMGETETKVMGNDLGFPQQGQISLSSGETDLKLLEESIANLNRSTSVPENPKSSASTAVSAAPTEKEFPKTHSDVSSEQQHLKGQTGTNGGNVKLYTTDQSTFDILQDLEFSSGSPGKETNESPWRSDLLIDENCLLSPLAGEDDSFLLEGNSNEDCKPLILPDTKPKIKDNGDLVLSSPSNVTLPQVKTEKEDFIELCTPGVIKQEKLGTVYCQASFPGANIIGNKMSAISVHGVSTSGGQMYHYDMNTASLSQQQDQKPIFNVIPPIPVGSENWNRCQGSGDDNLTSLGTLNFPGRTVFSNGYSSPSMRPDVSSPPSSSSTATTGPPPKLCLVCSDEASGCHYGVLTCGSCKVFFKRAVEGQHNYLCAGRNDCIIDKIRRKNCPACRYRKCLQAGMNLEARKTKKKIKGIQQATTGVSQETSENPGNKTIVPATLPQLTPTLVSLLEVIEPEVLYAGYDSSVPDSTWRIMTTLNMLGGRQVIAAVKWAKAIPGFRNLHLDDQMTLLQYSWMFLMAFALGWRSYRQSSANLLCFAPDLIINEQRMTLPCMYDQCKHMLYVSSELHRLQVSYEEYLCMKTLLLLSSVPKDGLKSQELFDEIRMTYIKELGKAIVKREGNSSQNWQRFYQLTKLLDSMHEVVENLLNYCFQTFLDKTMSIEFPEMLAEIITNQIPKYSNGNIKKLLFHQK
Sequence of Cytochrome P450 2C19 (Homo sapiens) (P33261 whole entry, looked up): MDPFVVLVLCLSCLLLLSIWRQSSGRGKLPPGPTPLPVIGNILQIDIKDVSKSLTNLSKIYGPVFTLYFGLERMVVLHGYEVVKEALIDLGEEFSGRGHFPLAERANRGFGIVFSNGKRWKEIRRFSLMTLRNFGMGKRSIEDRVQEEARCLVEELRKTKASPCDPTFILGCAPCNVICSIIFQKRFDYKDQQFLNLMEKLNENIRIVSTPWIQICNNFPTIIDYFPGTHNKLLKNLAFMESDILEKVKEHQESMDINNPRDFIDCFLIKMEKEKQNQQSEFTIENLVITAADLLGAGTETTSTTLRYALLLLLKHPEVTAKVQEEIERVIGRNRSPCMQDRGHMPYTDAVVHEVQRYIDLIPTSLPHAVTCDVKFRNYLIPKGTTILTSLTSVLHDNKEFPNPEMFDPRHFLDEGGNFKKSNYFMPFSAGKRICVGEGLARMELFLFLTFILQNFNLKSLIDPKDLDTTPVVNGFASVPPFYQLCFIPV
Sequence of Pyruvate kinase (Leishmania mexicana) (Q27686 2-499 E452W): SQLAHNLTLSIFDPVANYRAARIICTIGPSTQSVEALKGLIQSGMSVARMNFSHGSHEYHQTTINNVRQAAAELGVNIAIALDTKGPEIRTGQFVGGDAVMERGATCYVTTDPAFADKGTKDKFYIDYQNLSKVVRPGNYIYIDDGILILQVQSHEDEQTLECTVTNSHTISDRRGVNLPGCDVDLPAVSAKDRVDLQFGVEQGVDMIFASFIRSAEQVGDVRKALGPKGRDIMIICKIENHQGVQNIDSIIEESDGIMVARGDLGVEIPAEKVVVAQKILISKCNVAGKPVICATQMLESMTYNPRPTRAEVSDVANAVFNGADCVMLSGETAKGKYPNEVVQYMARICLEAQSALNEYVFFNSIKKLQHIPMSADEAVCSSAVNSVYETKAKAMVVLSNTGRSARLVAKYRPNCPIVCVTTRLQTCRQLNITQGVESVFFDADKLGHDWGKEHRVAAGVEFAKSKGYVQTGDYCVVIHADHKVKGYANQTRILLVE
Sequence of Pyruvate kinase PKM (Homo sapiens) (P14618 whole entry, looked up): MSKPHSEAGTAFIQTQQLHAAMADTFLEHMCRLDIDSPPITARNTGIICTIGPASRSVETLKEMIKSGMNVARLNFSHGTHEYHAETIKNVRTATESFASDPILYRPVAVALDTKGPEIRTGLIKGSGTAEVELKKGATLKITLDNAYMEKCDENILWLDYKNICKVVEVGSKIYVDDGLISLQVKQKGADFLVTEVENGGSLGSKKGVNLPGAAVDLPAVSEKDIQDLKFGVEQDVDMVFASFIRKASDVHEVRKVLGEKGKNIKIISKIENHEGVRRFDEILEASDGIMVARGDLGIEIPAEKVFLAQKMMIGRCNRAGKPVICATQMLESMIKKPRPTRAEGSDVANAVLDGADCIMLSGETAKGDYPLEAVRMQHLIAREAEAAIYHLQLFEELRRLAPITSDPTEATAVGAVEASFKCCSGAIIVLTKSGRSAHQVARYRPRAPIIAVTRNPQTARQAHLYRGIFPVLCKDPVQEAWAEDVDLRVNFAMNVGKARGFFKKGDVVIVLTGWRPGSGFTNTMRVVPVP
Sequence of 3',5'-cyclic-AMP phosphodiesterase 4B (Homo sapiens) (Q07343 whole entry, looked up): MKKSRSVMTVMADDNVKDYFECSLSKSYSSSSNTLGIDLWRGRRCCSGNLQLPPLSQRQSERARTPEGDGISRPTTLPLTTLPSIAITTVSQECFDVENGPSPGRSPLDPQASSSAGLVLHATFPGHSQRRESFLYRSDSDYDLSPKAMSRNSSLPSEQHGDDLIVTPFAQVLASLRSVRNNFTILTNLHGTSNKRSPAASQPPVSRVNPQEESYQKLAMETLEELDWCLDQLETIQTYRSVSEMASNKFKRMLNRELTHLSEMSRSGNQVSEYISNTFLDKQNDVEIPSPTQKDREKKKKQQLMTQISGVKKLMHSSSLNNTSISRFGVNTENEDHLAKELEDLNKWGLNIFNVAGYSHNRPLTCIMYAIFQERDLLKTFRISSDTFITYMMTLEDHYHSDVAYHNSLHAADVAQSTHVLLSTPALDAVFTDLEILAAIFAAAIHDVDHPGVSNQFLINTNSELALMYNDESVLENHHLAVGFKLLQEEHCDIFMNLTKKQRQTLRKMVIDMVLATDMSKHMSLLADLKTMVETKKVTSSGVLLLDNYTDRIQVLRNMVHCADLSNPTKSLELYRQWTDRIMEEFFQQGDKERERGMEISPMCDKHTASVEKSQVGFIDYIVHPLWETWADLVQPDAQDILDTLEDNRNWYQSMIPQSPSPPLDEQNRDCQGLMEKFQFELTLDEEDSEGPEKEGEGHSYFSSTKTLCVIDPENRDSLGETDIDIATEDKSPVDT
Sequence of DNA dC->dU-editing enzyme APOBEC-3G (Homo sapiens) (Q9HC16 whole entry, looked up): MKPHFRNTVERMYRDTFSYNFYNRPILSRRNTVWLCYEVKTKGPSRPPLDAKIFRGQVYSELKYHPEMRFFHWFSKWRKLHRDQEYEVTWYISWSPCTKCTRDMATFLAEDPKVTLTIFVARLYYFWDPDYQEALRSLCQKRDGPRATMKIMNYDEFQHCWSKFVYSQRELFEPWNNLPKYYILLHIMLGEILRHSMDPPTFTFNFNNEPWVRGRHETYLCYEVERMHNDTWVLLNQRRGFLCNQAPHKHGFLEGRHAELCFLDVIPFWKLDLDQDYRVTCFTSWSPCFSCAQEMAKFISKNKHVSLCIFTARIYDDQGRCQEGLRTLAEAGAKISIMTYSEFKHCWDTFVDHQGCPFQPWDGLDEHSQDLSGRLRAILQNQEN
Sequence of Cytochrome P450 3A4 (Homo sapiens) (P08684 whole entry, looked up): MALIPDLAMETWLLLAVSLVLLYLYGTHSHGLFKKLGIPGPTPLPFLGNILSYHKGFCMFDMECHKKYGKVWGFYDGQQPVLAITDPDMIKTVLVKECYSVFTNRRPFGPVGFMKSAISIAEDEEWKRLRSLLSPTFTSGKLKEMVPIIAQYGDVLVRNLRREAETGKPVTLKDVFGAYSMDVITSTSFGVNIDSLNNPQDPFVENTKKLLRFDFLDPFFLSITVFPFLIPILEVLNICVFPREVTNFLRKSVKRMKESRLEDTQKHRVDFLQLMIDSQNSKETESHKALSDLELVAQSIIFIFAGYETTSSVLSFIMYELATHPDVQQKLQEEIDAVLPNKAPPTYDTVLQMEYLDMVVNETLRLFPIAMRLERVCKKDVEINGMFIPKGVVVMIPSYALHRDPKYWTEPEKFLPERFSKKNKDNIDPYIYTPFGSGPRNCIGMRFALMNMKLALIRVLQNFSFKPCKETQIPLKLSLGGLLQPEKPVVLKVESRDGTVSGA
Sequence of Cytochrome P450 2D6 (Homo sapiens) (P10635 whole entry, looked up): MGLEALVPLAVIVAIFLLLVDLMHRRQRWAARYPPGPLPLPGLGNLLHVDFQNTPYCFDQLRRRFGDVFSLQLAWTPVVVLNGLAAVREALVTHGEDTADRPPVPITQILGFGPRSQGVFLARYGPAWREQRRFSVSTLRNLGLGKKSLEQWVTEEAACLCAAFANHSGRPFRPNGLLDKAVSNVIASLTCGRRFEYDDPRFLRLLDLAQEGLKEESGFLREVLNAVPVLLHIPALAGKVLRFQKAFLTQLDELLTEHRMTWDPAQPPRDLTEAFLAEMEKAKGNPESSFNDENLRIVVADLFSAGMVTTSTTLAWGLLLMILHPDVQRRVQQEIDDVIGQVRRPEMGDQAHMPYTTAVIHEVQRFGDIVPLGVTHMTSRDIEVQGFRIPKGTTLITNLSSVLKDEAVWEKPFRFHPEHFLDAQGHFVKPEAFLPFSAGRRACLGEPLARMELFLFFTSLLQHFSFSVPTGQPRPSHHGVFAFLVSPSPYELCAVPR

In the case of `Cc1nccn1CC1CCC2C(C1=O)c1ccccc1N2C` (stereo not drawn), the Potency result in test [1] and in test [2] was “inactive” in each case.
On to `C[C@@]12C(=O)OC(=O)[C@@]1(C)[C@@H]1CC[C@@H]2O1`, for which the Potency in [3] is 31.6 µM (active); in test [4], > 46 µM (inactive); in [5] it was > 46 µM (inactive). The Potency entry in test [6], in [7], in [8], in test [9], in [1] and in test [2] was “inactive” in each case.
For `CC[C@H](C)N(C)C(=O)c1cc2ccccc2c(-c2ccccc2Cl)n1`, the activity change, negative = inhibition in test [10] is -18% (inactive); in [11], -2.88% (inactive). The Potency result in [3], in [13], in test [7], in test [14], in test [15] and in test [16] was “inactive” in each case. Moreover, the Potency entry in test [9], in test [1] and in [2] was “inactive” each time. Moreover, the activity, negative = inhibition in test [12] is 8.11% (inactive). In addition, the outcome in [17] and in test [18] was inactive.
Regarding `CCOC(=O)C1=C(C)NC(C)=C(C(=O)OC)[C@H]1c1cccc([N+](=O)[O-])c1`, the results for the activity change, negative = inhibition in [10] and in test [11] were -24.5% (inactive) and -17% (inactive), respectively. Also, the Potency in test [3] was 15.8 µM (active); in test [15], 1.26 µM (active) and 251 nM (active). Moreover, the activity, negative = inhibition in test [12] is 17.9% (inactive). The Potency entry in test [16], in test [9], in test [1] and in [2] was “inactive” in each case. Besides, the call in test [17] and in test [18] was inactive.
Take `O=C1CC[C@H](C(=O)O)N1`: the Potency result in [1] and in [2] was “inactive” in each case.
Regarding `NC(C(=O)O)c1cc(O)c(Cl)c(O)c1` (stereo not drawn), the Potency entry in test [1] and in test [2] was “inactive” each time.
For the compound `CC1(C)CO[C@H](CC(=O)O)CN1`, the Potency is > 46 µM (inactive) in [4], > 46 µM (inactive) in test [5], 0.0063 µM (active) in test [14] and 5.01 µM (active) in [15]. Further, the Potency result in test [13], in test [6], in test [9], in test [1] and in [2] was “inactive” in each case. Also, the activity change, negative = inhibition in test [19] was -3% (inactive). Moreover, the figures for the max response in [19] (setting [21]) and in [19] (setting [22]) were -8.35% and -12.8%, respectively.
For `C[N+](C)(C)CCC(=O)c1cccc2ccccc12`, the Potency was 7.94 µM (active) in test [3], > 46 µM (inactive) in test [4] and > 46 µM (inactive) in [5]. The activity change, negative = inhibition in test [11] was 13.8% (active). For the same compound, in [12], the activity, negative = inhibition is -81.5% (active). Besides, the Potency result in [13], in test [6], in test [7], in [16], in test [1] and in test [2] was “inactive” throughout. Moreover, the result in test [17] and in [18] was inactive.
Consider `Cc1ccc(-c2nn(C(C)(C)C)c3ncnc(N)c23)cc1`, for which the Potency result in [1] and in test [2] was “inactive” in each case.
In the case of `O[C@@H](c1ccccc1)C1CCN(CCc2ccccc2)CC1`, the figures for the Potency in test [4], in test [5] and in test [7] were > 46 µM (inactive), > 46 µM (inactive) and 15.8 µM (active), respectively. In addition, the Potency entry in test [13], in test [20], in [9], in test [1] and in test [2] was “inactive” each time. Further, in test [19], the activity change, negative = inhibition was 3% (inactive). Moreover, the max response in test [19] (setting [21]) turned out to be 5.72%; in test [19] (setting [22]), 10.3%.

The values above are taken from PubChem BioAssay (NCATS).
